Test results as given in article PMC7862700, “An all-to-all approach to the identification of sequence-specific readers for epigenetic DNA modifications on cytosine”.

Assays:
Test in all cases: DAPPL (digital affinity profiling via proximity ligation, sequencing); 10 mM Tris-HCl pH 7.5, 50 mM NaCl, 1 mM DTT, 4% glycerol, room temperature, 30 min; GST-TFs on glutathione beads, 16-mer random dsDNA library, 0.1% formaldehyde crosslink after washing; high values mean tight binding
Settings in all cases: protein: recombinant; tags: N-terminal GST; dsDNA, one strand shown
FLI1 = biological target: T1, FLI1 (Homo sapiens, UniProt Q01543 1-452)
T1 sequence: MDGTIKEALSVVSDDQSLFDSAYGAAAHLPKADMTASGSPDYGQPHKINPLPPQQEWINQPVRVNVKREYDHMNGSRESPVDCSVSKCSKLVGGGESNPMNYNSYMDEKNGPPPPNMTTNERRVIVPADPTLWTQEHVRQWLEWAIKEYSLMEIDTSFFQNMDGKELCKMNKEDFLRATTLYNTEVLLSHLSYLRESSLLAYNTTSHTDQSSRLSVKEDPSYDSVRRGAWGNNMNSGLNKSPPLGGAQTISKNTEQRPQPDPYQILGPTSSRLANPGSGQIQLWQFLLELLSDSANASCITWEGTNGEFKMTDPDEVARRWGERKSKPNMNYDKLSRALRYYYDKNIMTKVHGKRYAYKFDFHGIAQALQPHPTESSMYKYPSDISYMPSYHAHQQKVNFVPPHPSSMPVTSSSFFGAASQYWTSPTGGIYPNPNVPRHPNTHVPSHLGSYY
Method in brief: (§1)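 GST fusions of human transcription factors were expressed in yeast and captured with glutathione beads. Once given DNA barcodes and pooled alongside a tag-only sample, they were incubated for 30 min at room temperature with 200 nmole of a random double-stranded 16-mer DNA library in Tris/NaCl/DTT/glycerol buffer, then washed, crosslinked (0.1% formaldehyde), proximity-ligated, PCR-amplified and sequenced on an Illumina NextSeq500. The binding signal of each hexamer is its read frequency for a factor divided by its frequency for the tag-only sample.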

ELK1 = biological target: T2, ELK1 (Homo sapiens, UniProt P19419 1-428)
T2 sequence: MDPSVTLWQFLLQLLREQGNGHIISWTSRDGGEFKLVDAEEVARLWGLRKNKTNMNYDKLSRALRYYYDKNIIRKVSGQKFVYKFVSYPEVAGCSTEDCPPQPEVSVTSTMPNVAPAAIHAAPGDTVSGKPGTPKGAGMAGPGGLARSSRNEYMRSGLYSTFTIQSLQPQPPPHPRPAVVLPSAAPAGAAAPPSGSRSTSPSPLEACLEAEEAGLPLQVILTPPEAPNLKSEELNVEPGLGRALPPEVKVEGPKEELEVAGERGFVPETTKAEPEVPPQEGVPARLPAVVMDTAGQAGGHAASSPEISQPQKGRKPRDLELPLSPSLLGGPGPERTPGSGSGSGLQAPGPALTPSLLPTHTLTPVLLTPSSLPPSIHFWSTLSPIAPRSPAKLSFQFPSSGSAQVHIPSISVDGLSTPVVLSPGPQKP
Method in brief: as §1

GABPA = biological target: T3, GABPA (Homo sapiens, UniProt Q06546 1-454)
T3 sequence: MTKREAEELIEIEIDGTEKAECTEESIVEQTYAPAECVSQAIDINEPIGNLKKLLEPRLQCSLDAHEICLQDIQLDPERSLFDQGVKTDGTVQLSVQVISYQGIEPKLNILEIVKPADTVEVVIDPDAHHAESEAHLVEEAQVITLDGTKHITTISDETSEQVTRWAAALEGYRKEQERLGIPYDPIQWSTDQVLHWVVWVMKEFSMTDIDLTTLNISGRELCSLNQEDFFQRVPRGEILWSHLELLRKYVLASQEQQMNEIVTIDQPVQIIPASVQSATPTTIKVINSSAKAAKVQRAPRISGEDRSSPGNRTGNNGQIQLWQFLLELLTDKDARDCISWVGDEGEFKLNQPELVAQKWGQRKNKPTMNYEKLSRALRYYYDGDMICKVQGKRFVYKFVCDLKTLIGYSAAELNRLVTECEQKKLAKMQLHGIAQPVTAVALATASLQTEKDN
Method in brief: as §1

ERG = biological target: T4, ERG (Homo sapiens, UniProt P11308 1-479)
T4 sequence: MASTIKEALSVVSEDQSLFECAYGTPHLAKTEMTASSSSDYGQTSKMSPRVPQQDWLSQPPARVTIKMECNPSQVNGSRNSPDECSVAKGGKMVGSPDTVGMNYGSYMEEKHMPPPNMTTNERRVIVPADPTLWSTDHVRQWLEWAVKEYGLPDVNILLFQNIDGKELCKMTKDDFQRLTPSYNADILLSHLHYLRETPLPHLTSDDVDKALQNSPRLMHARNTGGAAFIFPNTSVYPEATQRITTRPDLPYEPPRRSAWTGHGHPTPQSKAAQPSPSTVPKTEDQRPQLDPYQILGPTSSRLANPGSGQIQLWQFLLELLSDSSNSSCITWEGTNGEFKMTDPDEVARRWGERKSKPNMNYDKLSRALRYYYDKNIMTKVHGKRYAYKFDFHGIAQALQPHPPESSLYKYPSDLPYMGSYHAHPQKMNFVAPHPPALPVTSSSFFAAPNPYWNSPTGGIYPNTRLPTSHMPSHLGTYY
Method in brief: as §1

ELF1 = ELF1 (Homo sapiens, UniProt P32519 1-619)
ELF1, sequence (P32519 whole entry): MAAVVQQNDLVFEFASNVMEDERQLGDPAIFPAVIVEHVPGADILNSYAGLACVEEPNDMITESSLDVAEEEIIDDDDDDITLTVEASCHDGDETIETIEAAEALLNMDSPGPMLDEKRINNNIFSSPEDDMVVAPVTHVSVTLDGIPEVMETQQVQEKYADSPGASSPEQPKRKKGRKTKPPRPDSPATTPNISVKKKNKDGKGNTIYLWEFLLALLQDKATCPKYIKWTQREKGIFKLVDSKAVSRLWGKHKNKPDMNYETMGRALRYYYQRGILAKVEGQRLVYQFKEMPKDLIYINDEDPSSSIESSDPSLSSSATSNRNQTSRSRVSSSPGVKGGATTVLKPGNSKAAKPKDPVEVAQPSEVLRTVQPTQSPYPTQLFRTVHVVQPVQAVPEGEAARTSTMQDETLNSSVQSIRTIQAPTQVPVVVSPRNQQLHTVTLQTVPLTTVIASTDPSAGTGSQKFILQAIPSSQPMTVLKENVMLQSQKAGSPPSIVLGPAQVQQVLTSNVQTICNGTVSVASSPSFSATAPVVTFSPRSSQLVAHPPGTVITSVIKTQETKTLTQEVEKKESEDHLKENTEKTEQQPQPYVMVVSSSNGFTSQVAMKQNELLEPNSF
Method in brief: as §1

EHF = biological target: T5, EHF (Homo sapiens, UniProt Q9NZC4 1-300)
T5 sequence: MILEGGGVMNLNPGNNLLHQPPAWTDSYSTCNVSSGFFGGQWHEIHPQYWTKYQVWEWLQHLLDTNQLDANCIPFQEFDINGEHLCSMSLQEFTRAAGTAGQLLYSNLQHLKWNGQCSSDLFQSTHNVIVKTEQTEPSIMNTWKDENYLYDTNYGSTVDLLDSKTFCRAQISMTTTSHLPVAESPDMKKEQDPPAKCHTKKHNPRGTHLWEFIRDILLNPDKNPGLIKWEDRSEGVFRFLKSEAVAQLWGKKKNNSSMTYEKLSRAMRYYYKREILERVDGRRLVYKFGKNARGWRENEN
Method in brief: as §1

SPI1 = SPI1 (Homo sapiens, UniProt P17947 1-270)
Method in brief: as §1

SPIB = SPIB (Homo sapiens, UniProt Q01892 1-262)
SPIB, sequence (Q01892 whole entry): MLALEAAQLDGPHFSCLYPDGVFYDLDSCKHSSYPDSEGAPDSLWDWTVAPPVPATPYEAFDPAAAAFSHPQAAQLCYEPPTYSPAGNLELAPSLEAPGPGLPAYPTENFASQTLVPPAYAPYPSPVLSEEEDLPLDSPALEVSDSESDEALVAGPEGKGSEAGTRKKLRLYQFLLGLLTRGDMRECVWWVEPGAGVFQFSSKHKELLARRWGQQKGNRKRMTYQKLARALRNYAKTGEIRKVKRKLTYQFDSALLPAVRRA
Method in brief: as §1

ELK3 = biological target: T6, ELK3 (Homo sapiens, UniProt P41970 1-407)
T6 sequence: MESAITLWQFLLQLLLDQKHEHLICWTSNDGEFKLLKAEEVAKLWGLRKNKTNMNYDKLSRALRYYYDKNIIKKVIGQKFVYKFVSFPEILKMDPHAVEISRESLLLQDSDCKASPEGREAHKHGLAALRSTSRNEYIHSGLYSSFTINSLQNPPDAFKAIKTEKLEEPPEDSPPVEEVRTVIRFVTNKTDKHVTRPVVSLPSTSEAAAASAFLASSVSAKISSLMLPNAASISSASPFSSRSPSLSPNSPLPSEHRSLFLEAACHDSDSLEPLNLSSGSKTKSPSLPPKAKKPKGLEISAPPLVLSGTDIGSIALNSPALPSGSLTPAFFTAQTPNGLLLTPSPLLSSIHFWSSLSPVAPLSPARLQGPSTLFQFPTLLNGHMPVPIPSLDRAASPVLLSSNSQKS
Method in brief: as §1

| Sequence | binding signal (FLI1) | binding signal (ELK1) | binding signal (GABPA) | binding signal (ERG) | binding signal (ELF1) | binding signal (EHF) | binding signal (SPI1) | binding signal (SPIB) | binding signal (ELK3) |
| --- | --- | --- | --- | --- | --- | --- | --- | --- | --- |
| TTGCTT | 1.32 fold enrichment (6-mer frequency, TF over GST control) | 1.15 fold enrichment (6-mer frequency, TF over GST control) | 1.36 fold enrichment (6-mer frequency, TF over GST control) | 1.3 fold enrichment (6-mer frequency, TF over GST control) | 1.21 fold enrichment (6-mer frequency, TF over GST control) | 1.2 fold enrichment (6-mer frequency, TF over GST control) | 1.29 fold enrichment (6-mer frequency, TF over GST control) | 1.35 fold enrichment (6-mer frequency, TF over GST control) | 1.26 fold enrichment (6-mer frequency, TF over GST control) |
| ACCTAC | 1.22 fold enrichment (6-mer frequency, TF over GST control) | 1.2 fold enrichment (6-mer frequency, TF over GST control) | 1.21 fold enrichment (6-mer frequency, TF over GST control) | 1.1 fold enrichment (6-mer frequency, TF over GST control) | 1.27 fold enrichment (6-mer frequency, TF over GST control) | 1.21 fold enrichment (6-mer frequency, TF over GST control) | 1.18 fold enrichment (6-mer frequency, TF over GST control) | 1.23 fold enrichment (6-mer frequency, TF over GST control) | 1.13 fold enrichment (6-mer frequency, TF over GST control) |
| TGGCCT | 1.59 fold enrichment (6-mer frequency, TF over GST control) | 1.37 fold enrichment (6-mer frequency, TF over GST control) | 1.51 fold enrichment (6-mer frequency, TF over GST control) | 1.54 fold enrichment (6-mer frequency, TF over GST control) | 1.48 fold enrichment (6-mer frequency, TF over GST control) | 1.5 fold enrichment (6-mer frequency, TF over GST control) | 1.55 fold enrichment (6-mer frequency, TF over GST control) | 1.48 fold enrichment (6-mer frequency, TF over GST control) | 1.29 fold enrichment (6-mer frequency, TF over GST control) |
